# HT1080 IDH1KD tx: toxicity to HT-1080 IDH1 knockdown cells (counter line); HT-1080 IDH1 knockdown viability, ATP luminescence, 48 h; Potency, µM (series often up to 46.1 µM), without a hit: at the top dose activity, negative = toxicity, usual class: cytotoxic; 2% of 360,000 active; AID 686971;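 further: 0% = DMSO wells and -100% = cell-free medium wells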
#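 % activity derives from luminescence (CellTiter-Glo), normalised to DMSO and no-cell wells. HT-1080-IDH1KD cells, 750/well, had 48 h compound exposure at 37 °C.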
# KB-3-1 cytotox: KB-3-1 parental cell cytotoxicity | 1.4% of 400,000 active | Potency, µM (highest dose often 46.1 µM), hits mostly cytotoxic | KB-3-1 viability, CellTiter-Glo ATP luminescence, 72 h; further: on the % scale 0 is the no-effect control and ±100 the full control effect; nearly all actives have a fitted effect of over 60% in size
#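 Parental KB-3-1 adenocarcinoma cells in phenol-red-free DMEM with 10% FBS were pin-treated with compounds at several concentrations, incubated 72 h at 37 °C, and viability read by CellTiter-Glo luminescence; concentration-effect curves were fitted after normalization.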
# KB-V1 cytotox: KB-V1 MDR subline cytotoxicity. AID 1347076. Potency, µM (top dose mostly 46.1 µM), hits mostly cytotoxic. 3.4% of 400,000 active. KB-V1 MDR cells viability, CellTiter-Glo, 72 h; further: on the % scale 0 is the no-effect control and ±100 the full control effect; nearly all actives have a fitted effect of over 60% in size
#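 KB-V1 MDR subline cells in DMEM (phenol-red free, 10% FBS) exposed to compounds in qHTS concentration series for 72 h at 37 degrees C. Viability read by CellTiter-Glo luminescence; concentration-effect curves fitted after normalization and correction.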
# ATXN2 expr inh: reduces ATXN2 reporter expression in HEK-293 cells; HEK-293 ATXN2-luciferase reporter, luminescence, 24 h; Potency, µM (series often up to 57 µM), without a hit: at the highest dose activity change, negative = inhibition, most hits filed as inhibitors; 0.72% of 360,000 active; AID 1745845; further: on the % scale 0 is the no-effect control and ±100 the full control effect; nearly all actives have a fitted effect of over 55% in size
#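 ATXN2-luciferase reporter cells (luciferase flanked by upstream and downstream ATXN2 gene portions) were treated 24 h at 37 °C with compounds at up to 57 uM. SteadyGlo luminescence gave expression; GF-AFC fluorescence gave viability.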
# ATXN viability: viability counter-screen for ATXN expression inhibitors; S2 cells (HEK-293 line with an ATXN2-luciferase reporter) viability, CellTiter-Fluor protease fluorescence, 24 h; Potency, µM (titrated, usually from 56.7 µM), most hits filed as cytotoxic; 0.49% of 400,000 active; further: nearly all actives have a fitted effect of over 40% in size
# HT1080-NT tox: kills 2HG-producing HT-1080-NT fibrosarcoma cells; HT-1080-NT fibrosarcoma viability, CellTiter-Glo ATP luminescence, 48 h; Potency, µM (titrated, usually from 46.1 µM), for the others: top-dose activity, negative = less viability, most hits filed as cytotoxic; 1.6% of 360,000 active; AID 686970;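 further: NT is the 2HG producing partner of a matched IDH1 knockdown line; 0% = DMSO-treated cells and -100% = media-only wells without cells; nearly all actives have a fitted effect of over 55% in size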
#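 Fibrosarcoma NT cells, 750 per well in 5% FBS RPMI, were exposed to compound for 48 hours. Viability: CellTiter-Glo luminescence.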
# * = called active by the depositor; i = inactive; ? = inconclusive; · = no result shown. Rows were chosen to be rich in hits. Some 6.2% of all compounds tested hit in one or more screens of this group. The call rests on the fitted dose curve; in most records, active means well fitted curve in the direction sought with a large enough effect; inconclusive means small, poorly fitted or top-dose-only effect, or another doubt; inactive means no such curve, though single readings can be large; an effect the other way counts as inactive or inconclusive. Potency means the concentration at half of the fitted maximal effect.
SMILES,HT1080 IDH1KD tx,KB-3-1 cytotox,KB-V1 cytotox,ATXN2 expr inh,ATXN viability,HT1080-NT tox
COC(=O)c1scc(C)c1NC(=O)c1ccc(Cl)cc1,0%,i,i,-7%,·,1%
Cc1cc(O)c(-c2cc(C(=O)Nc3ccc(S(=O)(=O)N4CCOCC4)cc3)[nH]n2)cc1C,10µM*,?,?,?,i,14µM*
Cc1c2cnn(CC(=O)NC(C)C)c(=O)c2c(C)n1Cc1ccccc1Cl,·,i,i,·,·,·
Cc1ccc(C(C)C)c(OCCCN2C(=O)NC(C)(C)C2=O)c1,1%,i,15µM*,-1%,i,-1%
CC12CCC(C/C1=N\N=C1\NC(=O)/C(=C\c3ccc(Cl)cc3)S1)C2(C)C (centres undefined),21µM*,?,?,5%,i,16µM*
CCOC(=O)C1(C)CCN1C(=O)c1ccc(OC)c(C(F)(F)F)c1 (centres undefined),2%,i,i,8%,i,10%
CC(/C=N/NC(=O)c1cc(C(C)(C)C)[nH]n1)=C\c1ccccc1,?,?,?,9%,i,?
Oc1c(C(Nc2ccccn2)c2ccccn2)ccc2cccnc12 (centres undefined),8.2µM*,15µM*,5.8µM*,5µM*,?,?
CCCCCC(=O)Nc1cccc(C2=NOC3(C2)C[C@@H](C(N)=O)N(C(=O)CC(c2ccccc2)c2ccccc2)C3)c1 (some centres undefined),?,16µM*,i,-16%,?,-22%
COc1ccc(/C=N/Nc2nnc(-c3ccccc3)c(=O)[nH]2)cc1,13µM*,5.2µM*,13µM*,2%,i,13µM*
CN(C)c1cc(N2CCOCC2)nc(C#N)n1,8%,·,·,·,·,4%
C=CCn1c(SCC(C)=O)nc2scc(-c3ccco3)c2c1=O,-4%,i,i,-6%,i,-7%
CCCCN(CC)CCNC(=O)c1cc2c(-c3ccc(Cl)cc3)nn(C)c2s1,21µM*,?,23µM*,?,·,21µM*
CCCCCCCCCCCCCCCC[n+]1ccc(/C=C/c2c(C)[nH]c3ccccc23)cc1,·,1.3µM*,i,·,·,·
O=c1c2sc3ccccc3c2n(Cc2ccc(F)cc2Cl)c(=O)n1Cc1ccccc1,·,i,i,2%,i,·
COC(=O)c1c(C(=O)c2ccc(Br)cc2)n(C)c2ccccc12,-11%,?,21µM*,-23%,i,-1%
Cc1cnc(-n2ncc(C(=O)NCCN3CCOCC3)c2C2CC2)nc1-c1cccs1,·,·,·,·,i,·
CSc1nc(SCC(=O)NCc2ccco2)c2c3c(sc2n1)COC(C)(C)C3,7.1µM*,i,3.7µM*,-11%,i,7.9µM*
O=C(NCCOc1ccccc1)c1ccccc1Cl,13%,i,?,9%,·,6%
CCOC(=O)Cc1csc(NC(=O)Nc2ccc(Cl)cc2)n1,?,i,?,-18%,i,?
Cc1ccc(NC(=S)NC(=O)c2ccc(F)cc2)cc1S(=O)(=O)Nc1cccc(Cl)c1,2.9µM*,5.2µM*,7.3µM*,?,?,6.5µM*
Brc1ccc(CN2CCc3nc(Nc4ccccc4)ncc3C2)s1,·,i,i,10%,i,·
CCCCCCCCCCn1c2c(c(=N)c3c1CCC3)CCC2,?,?,i,?,?,1µM*
CCOc1ccc(OCC)c(NC(=O)C2COc3ccccc3O2)c1 (centres undefined),-11%,i,21µM*,-12%,i,2%
COc1ccc(CCNc2ncnc3sc(C(=O)N4CCCCC4)c(C)c23)cc1OC,·,·,·,·,i,·
SMILES,HT1080 IDH1KD tx,KB-3-1 cytotox,KB-V1 cytotox,ATXN2 expr inh,ATXN viability,HT1080-NT tox
COc1ccc(CCNC(=O)Cn2c(=O)n(-c3ccc(C)c(C)c3)c(=O)c3c(C)c(C)sc32)cc1OC,·,i,i,-5%,?,·
CCCC(=O)Nc1nc2c(s1)CC(C(C)(C)C)CC2 (centres undefined),·,i,i,57%,i,·
COc1ccc(OC(=O)C(C)N2C(=O)c3ccccc3C2=O)cc1 (centres undefined),-3%,i,i,-6%,i,-8%
Cc1c(C(=O)NCc2ccc3c(c2)OCO3)sc2nc(-c3ccc(F)cc3)cn12,2%,i,i,-10%,i,0%
CCOC(=O)[C@]12CCC=C1N(Cc1ccc(Cl)cc1Cl)C(=O)[C@H](CC(=O)N1CCSCC1)C2,-4%,?,?,12%,i,-7%
Cc1ccccc1NS(=O)(=O)c1cc(C(=O)N2CCc3ccccc3C2)ccc1C,-4%,i,7.3µM*,5%,?,-14%
COc1ccccc1C(=O)NCCn1cc(SCC(=O)Nc2cc(C)on2)c2ccccc21,-6%,i,8.2µM*,-16%,i,7%
CC(C)[C@H](O)C(=O)N[C@@H](C)C(=O)N[C@@H]1C(=O)N(C)CCc2ccccc21,·,·,·,23%,·,·
CCc1cccc(NC(=O)c2nnn(Cc3ccc(SC)cc3)c2N)c1,·,i,i,1%,i,·
Cc1ccc([N+](=O)[O-])c(OCCN2CCC(Cc3ccccc3)CC2)c1,16µM*,?,21µM*,-27%,i,21µM*
Cc1ccc(N(CCCCN2C(=O)c3ccccc3C2=O)C(=O)c2cccc([N+](=O)[O-])c2)cc1,-19%,i,18µM*,-20%,i,-9%
C[C@@H]1CCCCO[C@@H](CN(C)C(=O)C2CCCCC2)[C@@H](C)CN([C@H](C)CO)C(=O)c2cc(NC(=O)NC3CCCCC3)ccc2O1,-3%,i,i,?,?,-4%
COc1cccc(NC(=O)Cn2c(=O)n(CCC(=O)NCc3ccccc3OC)c(=O)c3ccccc32)c1,·,i,i,?,?,·
C/C(=N\NC(=O)c1ccc(Cl)cc1)c1ccc(Br)s1,-8%,?,i,-13%,i,-27%
O=C(NCCN1CCCCC1)Nc1ccc(F)c(Cl)c1,1%,i,?,-5%,i,7%
COc1ccc(CN2C(=O)CS/C2=N/N=C/c2ccccc2)cc1,8%,i,i,14%,i,3%
O=c1[nH]c(C2CCN(S(=O)(=O)c3cccc(C(F)(F)F)c3)CC2)nc2c1nnn2Cc1cccc(F)c1,21µM*,?,?,?,i,21µM*

# Screens as filed in PubChem BioAssay.
